These results are taken from PubChem BioAssay (NCATS).

A short description of assay [1]: Viability qHTS for spleen associated tyrosine kinase inhibitor (SYKi) drug resistant MV4-11 cells (AID 1963824). Also: nearly all actives have a fitted effect of over 35% in size. The method, boiled down: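 CellTiter-Glo luminescence, read 10 min after reagent addition, reports viability after a 72 hr compound exposure. Cells are an MV4-11 line made resistant to SYK inhibition, seeded at 500 per well onto compound-containing plates.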
(In general: In qHTS, concentration-response curves come from the screen itself.)

Assay [2] is described as follows: Cellular viability qHTS for adrenocortical cancer (ACC) cell line SW-13 (AID 1963989). Also: nearly all actives have a fitted effect of over 65% in size.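 As to activity (max response): cells grown in serum-free medium with ITS supplement; % is scaled to controls: 0 for no effect and ±100 for the full control effect.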 As to conditions: SW-13 ACC cells viability, CellTiter-Glo, 48 h; activity (max response): active compounds read low. A digest of the protocol: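 IC50 and maximal-response values come from four-parameter logistic fits of titration data. SW-13 cells in serum-free medium received compounds (up to 46 uM final) for 48 h before CellTiter-Glo luminescence.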

A short description of assay [3]: Cellular viability qHTS for adrenocortical cancer (ACC) cell line NCI-H295R (AID 1963990). Also: nearly all actives have a fitted effect of over 60% in size.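 As to activity change, negative = viability loss: 0% = DMSO only wells and -100% = full killing with cytotoxic reference compound.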 A digest of the protocol: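 Adrenocortical carcinoma cells, suspended at 300 000 cells/mL in serum-free DMEM plus ITS, rested overnight before pin transfer of compound. After two days' incubation, ATP-dependent luminescence was recorded and curve-fitted.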

Values joined by “and” are separate entries in the source; they are usually repeats but may differ in a detail not shown here. Identical values can stand only once. Results filed as inconclusive are left out. Values without a mark were called inactive. Active and inactive are the calls of the source. Calls follow the shape of the dose curve; as a rule, active = well fitted curve in the direction sought with a large enough effect; inconclusive = small, poorly fitted or top-dose-only effect, or another doubt; inactive = no such curve, though single readings can be large; an effect the other way counts as inactive or inconclusive.
Potency is read from the fitted curve at half-maximal effect.

Consider `COc1cccc(-c2cc(F)ccc2C2Cc3nc(N)nc(C)c3C(=O)N2)n1` (stereo unspecified), for which the Potency in assay [1] is 0.0186 µM (active); in assay [2], 0.112 µM (active); in assay [3] it was 0.0501 µM (active).
`CC1(C)O[C@@H]2C[C@H]3[C@@H]4CCC5=CC(=O)CC[C@]5(C)[C@@]4(F)[C@@H](O)C[C@]3(C)[C@]2(C(=O)CCl)O1`: the Potency in assay [1] is 18.8 µM (active). Moreover, the activity (max response) in assay [2] is 9.64%. The Potency result in assay [3] was “inactive”.
`C/C(=C(\CCOP(=O)(O)O)SC(=O)c1ccccc1)N(C=O)Cc1cnc(C)nc1N`: the viability, % of control in assay [1] is 78.4% [at 4.97 µM]. Besides, the activity (max response) in assay [2] was 11.3%. The activity change, negative = viability loss in assay [3] was 7.45% [at 3.81 µM].
`C[C@]12CCC(=O)C=C1C=C[C@@H]1[C@@H]2CC[C@@]2(C)[C@H]1CC[C@@]21CCC(=O)O1`: the Potency result in assay [1] and in assay [3] was “inactive” each time. Moreover, the activity (max response) in assay [2] was 8.87%.
As to `C[n+]1cc2c3c(ccc2c2ccc4cc5c(cc4c21)OCO5)OCO3`, the values for the Potency in assay [1], in assay [2] and in assay [3] were 1.3 µM (active), 2.24 µM (active) and 1.42 µM (active), respectively.
Take `NC[C@H]1O[C@H](O[C@H]2[C@H](O)[C@@H](O[C@H]3O[C@H](CO)[C@@H](O)[C@H](N)[C@H]3O)[C@H](N)C[C@@H]2N)[C@H](N)C[C@@H]1O`: the Potency in assay [1] is 18.6 µM (active). In addition, in assay [2], the activity (max response) is 4.38%. The Potency result in assay [3] was “inactive”.
Consider `Cc1cc(C(C#N)c2ccc(Cl)cc2)c(Cl)cc1NC(=O)c1cc(I)cc(I)c1O` (stereo unspecified), for which the Potency in assay [1] is 18.8 µM (active) and 23.1 µM (active); in assay [2] it was 4.11 µM (active); in assay [3], 3.66 µM (active).
As for `O=C(NOCCO)c1cc(CN2OCCCC2=O)c(F)c(F)c1Nc1ccc(I)cc1F`, the results for the Potency in assay [1], in assay [2] and in assay [3] were 0.0651 µM (active), 7.08 µM (active) and 25.1 µM (active), respectively.
Regarding `O=C(/C=C\n1cnc(-c2cc(C(F)(F)F)cc(C(F)(F)F)c2)n1)NNc1ccccn1`, the values for the Potency in assay [1], in assay [2] and in assay [3] were 2.63 µM (active), 11.2 µM (active) and 3.98 µM (active), respectively.
Turning to `CC[C@H](NC(=O)[C@H](CS(=O)(=O)CC1CC1)N[C@@H](c1ccc(F)cc1)C(F)(F)F)C(=O)C(=O)NC1CC1`, the Potency entry in assay [1] and in assay [3] was “inactive” in each case. Also, the activity (max response) in assay [2] was -11.3%.
Take `Nc1c(I)cc(I)c(C(=O)N(CCC(=O)O)c2ccccc2)c1I`: the Potency result in assay [1] and in assay [3] was “inactive” each time. In addition, in assay [2], the activity (max response) was -3.73%.
With `O=C(Nc1ccc(Cl)cc1)Nc1ccc(Cl)c(C(F)(F)F)c1`, the Potency in assay [1] was 7.5 µM (active); in assay [2] it was 2.91 µM (active); in assay [3], 1.84 µM (active).
For `O=C1OC2(CCC(C(=O)Nc3ccn(-c4ccccc4F)n3)CC2)c2cnccc21` (stereo unspecified), the Potency in assay [1] was 4.17 µM (active). Further, in assay [2], the activity (max response) is -3.21%. The Potency result in assay [3] is “inactive”.
`CNCCCOc1cc(F)c(-c2c(Cl)nc3ncnn3c2N[C@@H](C)C(F)(F)F)c(F)c1`: the Potency is 0.0372 µM (active) in assay [1], 0.0501 µM (active) in assay [2] and 0.112 µM (active) in assay [3].
In the case of `C=CCSCC1Nc2cc(Cl)c(S(N)(=O)=O)cc2S(=O)(=O)N1` (stereo unspecified), in assay [1], the Potency was 10.6 µM (active). In addition, the activity (max response) in assay [2] was 6.34%. In assay [3], the Potency result was “inactive”.
Turning to `CC(=O)OCC(=O)[C@@]1(O)CCC2C3CCC4=CC(=O)CC[C@]4(C)C3[C@@H](O)C[C@@]21C` (stereo partly specified), the Potency result in assay [1] and in assay [3] was “inactive” throughout. Besides, the activity (max response) in assay [2] is -1.87%.
As to `COc1ccc([C@@H]2CC(=O)c3c(O)cc(O[C@@H]4O[C@H](CO[C@@H]5O[C@@H](C)[C@H](O)[C@@H](O)[C@H]5O)[C@@H](O)[C@H](O)[C@H]4O)cc3O2)cc1O`, the Potency in assay [1] was 8.33 µM (active). For the same molecule, the activity (max response) in assay [2] is 3.7%. Further, the Potency entry in assay [3] is “inactive”.
In the case of `CN(C)CCC[C@@]1(c2ccc(F)cc2)OCc2cc(C#N)ccc21`, the Potency in assay [1] is 8.41 µM (active). Further, the activity (max response) in assay [2] is -9.39%. Further, the Potency entry in assay [3] is “inactive”.
As for `CCNC(=O)CCC/C=C\C[C@@H]1[C@@H](/C=C/C(O)CCc2ccccc2)[C@@H](O)C[C@@H]1O` (stereo partly specified), the Potency in assay [1] is 14.8 µM (active). In addition, the activity (max response) in assay [2] is -10.9%. Further, the Potency result in assay [3] is “inactive”.
Regarding `O=C(NC[C@H](O)CN1CCc2ccccc2C1)c1ccnc(NC2CCC2)c1`, the Potency in assay [1] was 6.61 µM (active). Further, in assay [2], the activity (max response) is -19.6%. In addition, the Potency result in assay [3] is “inactive”.
For `CC(=O)O[C@]1(C(C)=O)CC[C@H]2[C@@H]3C=C(Cl)C4=CC(=O)CC[C@]4(C)[C@H]3CC[C@@]21C`, in assay [1], the Potency was 11.9 µM (active). In addition, the activity (max response) in assay [2] is -0.809%. In assay [3], the Potency entry is “inactive”.
Take `COc1ccnc2[nH]cc(C(=O)C(=O)N3CCN(C(=O)c4ccccc4)C[C@H]3C)c12`: the Potency result in assay [1] and in assay [3] was “inactive” throughout. In assay [2], the activity (max response) is 1.31%.
With `C#C[C@]1(O)CC[C@H]2[C@@H]3CCc4cc(OC)ccc4[C@H]3CC[C@@]21C`, the Potency in assay [1] was 13.3 µM (active). In addition, in assay [2], the activity (max response) is 5.57% and 4.24%. Moreover, in assay [3], the Potency result was “inactive”.
As for `CN1CCC(=C2c3ccccc3Sc3ccccc32)CC1`, the results for the Potency in assay [1], in assay [2] and in assay [3] were 16.8 µM (active), 23.1 µM (active) and 8.2 µM (active), respectively.
Turning to `CC[C@@]1(O)C(=O)OCc2c1cc1n(c2=O)Cc2c-1nc1cc(F)c(C)c3c1c2[C@@H](N)CC3`, the Potency is 0.0042 µM (active) in assay [1], 0.794 µM (active) in assay [2] and 5.01 µM (active) in assay [3].
Consider `C/C=C/C=N/NC(=O)c1ccncc1`, for which the Potency result in assay [1] and in assay [3] was “inactive” each time. The activity (max response) in assay [2] was -0.764%.
For `CN1C(=O)[C@@H](NC(=O)c2n[nH]c(Cc3ccccc3)n2)COc2ccccc21`, the Potency entry in assay [1] and in assay [3] was “inactive” throughout. In addition, the activity (max response) in assay [2] was 8.85%.
